From PubChem BioAssay (NCATS)
Inconclusive results are not listed. Active and inactive are the calls of the source. Unless noted, calls come from the whole dose curve; as a rule, active = well fitted curve in either direction with a large enough effect (not every such curve was filed as active); inconclusive = small, poorly fitted or top-dose-only effect, or another doubt; inactive = flat fitted curve, though single readings scatter.

What was measured:
[1] = NFAT Signaling Pathway (AID 444); settings: Jurkat NFAT-bla M1, carbachol, beta-lactamase ratio, 5 h; at 17.2 µM (top of the series) unless noted;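 note: carbachol stimulus at about its EC50 of 1 µM final; % is set by controls: 0 for no effect and ±100 for the full control effect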
How it was run: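 Read-out: CCF4 FRET ratio (460 nm/530 nm) after 1 h RT dye loading, used for %activity and AC50 from titration series. Cells: Jurkat NFAT-β-lactamase/M1 line, treated with compound plus 1 uM carbachol for 5 h, 37 °C.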

[2] = Stat Signaling Pathway (AID 446); settings: ME-180 SIE beta-lactamase reporter, IL-6 stimulated, 5 h; at 17.2 µM (top of the series) unless noted;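 note: ME-180 cervical cancer cells given 40 pM IL-6 alongside compound; SIE-controlled beta-lactamase reporter measured as 460/530 nm FRET emission ratio; % is set by controls: 0 for no effect and ±100 for the full control effect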
How it was run: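 IL-6/STAT signaling read in ME-180 cells via an SIE beta-lactamase reporter. Stimulus was 40 pM IL-6 (its AC50) for 5 hrs, so both activation and inhibition register.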

[3] = target: Glucocorticoid receptor (Homo sapiens) (UniProt P04150); experiment: GR-GFP Redistribution (AID 450;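 active = compounds whose dose series gives a full or clear partial fitted curve of increased nuclear translocation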; note: potency is the fitted concentration of half-maximal effect)
[4] = target: Glucocorticoid receptor (Homo sapiens) (UniProt P04150); experiment: GR-EFC Redistribution (AID 451; calls by dose curve; note: potency is the fitted concentration of half-maximal effect); settings: CHO-K1 GR-EFC translocation, beta-gal luminescence, 2 h
How it was run: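 Translocation of GR-ED fusion to nuclear EA restores b-gal, read by luminescence after 1 h room-temperature detection. Engineered CHO-K1 biosensor cells, 1,000/well, exposed 2 h at 37 C to titrations up to 46 uM final.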

[5] = target: Mitogen-activated protein kinase 10 (Mus musculus) (UniProt Q61831); experiment: JNK3 AlphaScreen Assay (AID 530);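 note: kinase came from lysate of stimulated human HepG2 cells; signal reports phosphorylation of biotinylated GST-cJun 1-79 at Ser73 with 10 µM ATP; % is set by controls: 0 for no effect and ±100 for the full control effect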
How it was run: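 Room-temperature AlphaScreen kinase assay; pre-activated HepG2 lysate as JNK3 source, biotin-GST-cJun(1-79) substrate, 10 uM ATP, compound 15 min preincubation.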

[6] = target: 3',5'-cyclic-AMP phosphodiesterase 4B (Homo sapiens) (UniProt Q07343); experiment: qHTS Assay for Inhibitors of PDE-IV (AID 607; active = well fitted activation curve with a large enough effect in the main read-out, with a control signal flat, not every such curve was filed as active; note: % of control where 0% means no effect)
How it was run: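 Live HEK293 cells with a modified cyclic nucleotide-gated (CNG) channel report intracellular cAMP via membrane-potential dye fluorescence (ex 535/em 590 nm). Endogenous PDE-IV was targeted. Compounds were tested at up to 22.9 uM final; RO 20-1724 100 uM served as control.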

[7] = target: Guanine nucleotide-binding protein G(i) subunit alpha-1 (Homo sapiens) (UniProt P63096); experiment: qHTS Assay for Inhibitors of RGS12 GoLoco Motif Activity (Green Fluorophore) (AID 879; active = well fitted curve in the direction sought with a large enough effect; an effect the other way counts as inactive or inconclusive;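 note: 0% = labeled peptide with Gαi1 and full inhibition = labeled peptide alone without protein; negative values mean loss of peptide binding seen as reduced polarization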)
How it was run: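 Fluorescence polarization assay: 50 nM Gαi1 with 10 nM FITC-labeled RGS12 GoLoco peptide in 10 mM Tris pH 7.5, 150 mM NaCl, 0.1 mM GDP, 0.05% NP40, 10 min at room temperature with compound.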

[8] = target: Muscarinic acetylcholine receptor M1 (Rattus norvegicus) (UniProt P08482); experiment: qHTS Assay for Antagonists of Acetylcholine Muscarinic M1 Receptor: Kinetic Measurement of Intracellular Calcium Response (AID 943; active = well fitted curve in the direction sought with a large enough effect; an effect the other way counts as inactive or inconclusive;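 note: Fluo-4 calcium signal as peak divided by basal fluorescence over 4 min; nearly all actives have a fitted effect of over 75% in size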)
How it was run: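 CHO cells stably expressing rat M1 were loaded with no-wash Fluo-4 dye for 1 h at 37C, pre-incubated 10 min with compound, then challenged with EC80 carbachol (100 nM final); kinetic calcium read 4 min, peak/basal ratio.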

[9] = target: Muscarinic acetylcholine receptor M1 (Rattus norvegicus) (UniProt P08482); experiment: qHTS Assay for Antagonists of Acetylcholine Muscarinic M1 Receptor: Measurement of IP-One Response (AID 944; active = well fitted curve in the direction sought with a large enough effect; an effect the other way counts as inactive or inconclusive; note: nearly all actives have a fitted effect of over 75% in size)
How it was run: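 CHO cells expressing rat M1 receptor, recovered overnight, were pre-incubated 10 min with compound, then stimulated 30 min with carbachol at EC80 (200 nM) in LiCl-containing buffer, pH 7.4. IP1 accumulation was read by HTRF (620/665 nm).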

[10] = target: Pyruvate kinase (Leishmania mexicana) (UniProt Q27686); experiment: qHTS Validation Assay for Inhibitors of Leishmania Mexicana Pyruvate Kinase (AID 945; active = well fitted curve in the direction sought with a large enough effect; an effect the other way counts as inactive or inconclusive; note: potency is the fitted concentration of half-maximal effect;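 for activity change, negative = inhibition: 0% = DMSO only neutral control wells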)
How it was run: (§1)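 Substrate mix (0.5 mM PEP, 0.1 mM ADP, 7 mM MgCl2, 50 mM KCl, pH 7.2 imidazole) received compound by pin tool, then 0.2 nM LmPYK E451W. After 1 h at room temperature, PKLight was added and luminescence measured.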

[11] = target: Pyruvate kinase PKM (Homo sapiens) (UniProt P14618); experiment: qHTS Assay for Activators of Human Muscle Pyruvate Kinase (AID 954; active = well fitted curve in the direction sought with a large enough effect, not every such curve was filed as active;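 note: 0% = uninhibited enzyme and -100% = no enzyme or full thiadiazolimine inhibition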)
How it was run: (§2)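 Enzyme was run at intermediate activity so both inhibitors and activators could be detected. ATP formed from ADP and PEP by 0.1 nM human PKM2 during a 1 h room-temperature incubation was quantified by coupled luciferase luminescence.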

[12] = target: Pyruvate kinase PKM (Homo sapiens) (UniProt P14618); experiment: qHTS Assay for Inhibitors of Human Muscle Pyruvate Kinase (AID 958; active = well fitted curve in the direction sought with a large enough effect; an effect the other way counts as inactive or inconclusive)
How it was run: as §2

[13] = target: Pyruvate kinase (Leishmania mexicana) (UniProt Q27686); experiment: qHTS Validation Assay for Activators of Leishmania Mexicana Pyruvate Kinase (AID 959; active = well fitted curve in the direction sought with a large enough effect; an effect the other way counts as inactive or inconclusive)
How it was run: as §1

[14] = target: Alpha-galactosidase A (Homo sapiens) (UniProt P06280); experiment: Counterscreen for Glucocerebrosidase Inhibitors: qHTS Assay for Human alpha-Galactosidase at pH 4.5 (AID 992; active = well fitted curve in the direction sought with a large enough effect; an effect the other way counts as inactive or inconclusive; note: 0% is about no effect)
How it was run: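 Read-out is 4-methylumbelliferone fluorescence (365 nm excitation, 440 nm emission) after a pH 10 NaOH/glycine stop. Reactions held 2 nM enzyme and 80 uM substrate at pH 4.5 for 20 min at room temperature.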

[15] = target: alpha-glucosidase (Oryza sativa, rice) (UniProt Q653V4); experiment: Counterscreen for Glucocerebrosidase Inhibitors: qHTS Assay for Rice alpha-Glucosidase at pH 5.0 (AID 997; active = well fitted curve in the direction sought with a large enough effect; an effect the other way counts as inactive or inconclusive;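 note: 0% = full activity with enzyme and -100% = basal without enzyme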)
How it was run: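 Rice alpha-glucosidase (4 nM final) with 400 uM 4-methylumbelliferyl-alpha-D-glucopyranoside in citrate buffer pH 5.0, 20 min at room temperature, stopped at pH 10; fluorescence 365/440 nm, compounds 0.7 nM–77 uM, AC50 from Hill fits.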

[16] = qHTS Assay for Identification of Small Molecule Antagonists for NFkB Signaling Pathway (AID 895; active = well fitted inhibition curve with a large enough effect in the signal ratio, with a control signal flat, not every such curve was filed as active; the % refers to the signal ratio; note: potency is the fitted concentration of half-maximal effect)
How it was run: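 Beta-lactamase reporter read-out (460 and 530 nm emission ratio, 405 nm excitation, 2 hrs substrate loading RT) after 5 hr stimulation with 10 pM TNF alpha in compound-treated NFkB-bla ME-180 cells in low-serum medium.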

[17] = qHTS Assay for Identification of Small Molecule Antagonists for Thrombopoietin (TPO) Signaling Pathway (AID 918; active = well fitted curve in the direction sought with a large enough effect; an effect the other way counts as inactive or inconclusive; note: potency is the fitted concentration of half-maximal effect; nearly all actives have a fitted effect of over 60% in size); settings: TPO-dependent cell signaling reporter, antagonist mode
How it was run: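 Murine Ba/F3 cells stably expressing human TPO receptor and a Glycoprotein IIb promoter–luciferase reporter were IL-3-starved overnight, treated with compounds plus TPO (26 pM final, its EC50) for 24 hrs at 37 C, then read by luminescence.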

[18] = qHTS Assay for Identification of Small Molecule Agonists for Hypoxia Response Element Signaling Pathway (AID 914; active = well fitted activation curve with a large enough effect in the signal ratio, with a control signal flat, not every such curve was filed as active; the % refers to the signal ratio; note: % of control where 0% means no effect); settings: ME-180 (cervical carcinoma) HRE-bla reporter, beta-lactamase ratio, CoCl2, 17 h; activation: stronger effect = higher value
How it was run: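 Read-out: CCF4 FRET ratio of 460nm to 530nm emission (excitation 405nm) after 2.5 hours at room temperature, taken from HRE-bla ME-180 cells that had been exposed to compound and EC50 CoCl2 for 17 hours.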

[19] = qHTS Assay for Identification of Small Molecule Agonists for Thrombopoietin (TPO) Signaling Pathway (AID 917; active = well fitted curve in the direction sought with a large enough effect; an effect the other way counts as inactive or inconclusive; note: % is set by controls: 0 for no effect and ±100 for the full control effect)
How it was run: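 Murine Ba/F3 cells stably expressing human TPO receptor and a Glycoprotein IIb promoter–luciferase reporter were IL-3-starved overnight, then treated with compounds plus TPO (26 pM final, its EC50) for 24 hrs at 37 C; luminescence was read.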

Glucocorticoid receptor (Homo sapiens), sequence (P04150 whole entry, looked up, the tested form may be a part): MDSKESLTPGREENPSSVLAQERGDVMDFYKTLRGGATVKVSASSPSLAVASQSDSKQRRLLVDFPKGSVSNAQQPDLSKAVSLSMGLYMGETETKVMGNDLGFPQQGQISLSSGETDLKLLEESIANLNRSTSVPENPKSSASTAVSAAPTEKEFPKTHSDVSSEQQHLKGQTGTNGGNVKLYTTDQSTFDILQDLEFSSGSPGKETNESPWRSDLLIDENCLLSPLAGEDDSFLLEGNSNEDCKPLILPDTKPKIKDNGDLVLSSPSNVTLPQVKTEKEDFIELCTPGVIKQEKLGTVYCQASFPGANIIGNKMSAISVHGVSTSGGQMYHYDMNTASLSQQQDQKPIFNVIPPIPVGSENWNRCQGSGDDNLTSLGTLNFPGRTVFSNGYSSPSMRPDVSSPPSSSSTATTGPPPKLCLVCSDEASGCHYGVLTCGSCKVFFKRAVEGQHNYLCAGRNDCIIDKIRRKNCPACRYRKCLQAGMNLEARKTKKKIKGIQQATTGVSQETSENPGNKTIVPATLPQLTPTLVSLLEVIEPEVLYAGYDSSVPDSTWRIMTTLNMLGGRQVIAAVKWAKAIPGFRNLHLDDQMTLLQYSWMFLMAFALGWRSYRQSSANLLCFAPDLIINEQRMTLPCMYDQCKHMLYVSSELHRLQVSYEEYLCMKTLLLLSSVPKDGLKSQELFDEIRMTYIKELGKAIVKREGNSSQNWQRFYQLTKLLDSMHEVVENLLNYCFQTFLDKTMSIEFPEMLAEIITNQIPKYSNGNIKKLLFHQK
Guanine nucleotide-binding protein G(i) subunit alpha-1 (Homo sapiens), sequence (P63096 whole entry, looked up): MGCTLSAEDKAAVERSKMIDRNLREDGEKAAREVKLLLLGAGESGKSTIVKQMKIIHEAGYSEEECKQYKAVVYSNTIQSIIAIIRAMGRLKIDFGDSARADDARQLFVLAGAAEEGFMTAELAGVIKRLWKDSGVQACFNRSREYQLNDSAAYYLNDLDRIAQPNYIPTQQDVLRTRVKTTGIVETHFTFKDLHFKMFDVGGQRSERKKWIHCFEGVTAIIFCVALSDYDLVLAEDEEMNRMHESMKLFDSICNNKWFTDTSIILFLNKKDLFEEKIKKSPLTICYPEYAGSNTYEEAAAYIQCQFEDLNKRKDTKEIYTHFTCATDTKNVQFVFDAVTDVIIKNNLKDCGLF
Muscarinic acetylcholine receptor M1 (Rattus norvegicus), sequence (P08482 whole entry, looked up): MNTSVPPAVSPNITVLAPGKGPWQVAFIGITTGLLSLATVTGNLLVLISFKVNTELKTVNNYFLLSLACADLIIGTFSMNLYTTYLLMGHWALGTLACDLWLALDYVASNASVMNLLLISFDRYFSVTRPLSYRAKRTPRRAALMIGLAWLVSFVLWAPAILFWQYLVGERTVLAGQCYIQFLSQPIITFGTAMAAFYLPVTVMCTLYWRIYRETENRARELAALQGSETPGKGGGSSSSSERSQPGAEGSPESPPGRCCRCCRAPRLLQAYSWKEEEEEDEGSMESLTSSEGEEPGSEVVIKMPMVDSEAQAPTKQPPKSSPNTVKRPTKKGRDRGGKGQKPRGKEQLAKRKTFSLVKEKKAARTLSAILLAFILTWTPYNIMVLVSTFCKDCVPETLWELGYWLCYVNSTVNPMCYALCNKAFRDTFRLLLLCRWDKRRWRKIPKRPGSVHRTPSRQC
Pyruvate kinase PKM (Homo sapiens), sequence (P14618 whole entry, looked up): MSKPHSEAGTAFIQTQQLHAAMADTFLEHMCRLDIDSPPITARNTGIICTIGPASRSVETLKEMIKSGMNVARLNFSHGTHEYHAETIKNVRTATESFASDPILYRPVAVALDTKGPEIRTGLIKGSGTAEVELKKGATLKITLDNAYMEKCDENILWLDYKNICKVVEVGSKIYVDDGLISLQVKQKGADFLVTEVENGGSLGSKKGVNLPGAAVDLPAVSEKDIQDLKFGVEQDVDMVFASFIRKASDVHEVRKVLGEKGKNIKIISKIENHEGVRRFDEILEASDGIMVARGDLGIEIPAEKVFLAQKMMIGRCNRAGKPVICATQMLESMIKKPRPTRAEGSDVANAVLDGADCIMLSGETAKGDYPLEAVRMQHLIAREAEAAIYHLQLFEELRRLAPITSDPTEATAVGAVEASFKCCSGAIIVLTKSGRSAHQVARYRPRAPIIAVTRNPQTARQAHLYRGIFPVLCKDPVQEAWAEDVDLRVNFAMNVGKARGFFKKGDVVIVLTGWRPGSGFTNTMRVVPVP
Pyruvate kinase (Leishmania mexicana), sequence (Q27686 2-499 E452W): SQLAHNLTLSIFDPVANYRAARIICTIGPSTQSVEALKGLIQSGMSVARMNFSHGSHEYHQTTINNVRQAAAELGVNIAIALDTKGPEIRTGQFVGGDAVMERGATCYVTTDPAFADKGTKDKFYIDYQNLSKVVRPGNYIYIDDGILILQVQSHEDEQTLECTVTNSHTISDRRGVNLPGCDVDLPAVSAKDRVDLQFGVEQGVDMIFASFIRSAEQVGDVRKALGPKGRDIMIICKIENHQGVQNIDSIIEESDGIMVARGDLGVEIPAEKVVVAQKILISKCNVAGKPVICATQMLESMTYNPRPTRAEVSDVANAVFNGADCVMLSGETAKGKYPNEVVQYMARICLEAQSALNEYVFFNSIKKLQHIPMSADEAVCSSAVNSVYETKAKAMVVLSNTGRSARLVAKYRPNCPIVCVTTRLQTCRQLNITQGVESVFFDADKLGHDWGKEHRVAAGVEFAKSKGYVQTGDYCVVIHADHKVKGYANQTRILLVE
Alpha-galactosidase A (Homo sapiens), sequence (P06280 whole entry, looked up): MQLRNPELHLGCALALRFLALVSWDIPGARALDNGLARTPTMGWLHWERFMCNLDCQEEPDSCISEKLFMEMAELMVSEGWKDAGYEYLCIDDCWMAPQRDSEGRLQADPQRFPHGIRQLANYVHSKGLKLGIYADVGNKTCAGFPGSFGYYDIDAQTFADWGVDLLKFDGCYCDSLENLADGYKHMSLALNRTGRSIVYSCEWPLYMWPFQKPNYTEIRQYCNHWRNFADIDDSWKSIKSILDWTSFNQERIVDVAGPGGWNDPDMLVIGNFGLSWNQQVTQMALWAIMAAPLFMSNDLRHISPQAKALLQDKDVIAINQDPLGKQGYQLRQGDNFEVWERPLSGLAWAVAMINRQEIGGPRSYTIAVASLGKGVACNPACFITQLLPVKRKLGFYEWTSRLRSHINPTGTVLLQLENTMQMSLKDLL
3',5'-cyclic-AMP phosphodiesterase 4B (Homo sapiens), sequence (Q07343 whole entry, looked up): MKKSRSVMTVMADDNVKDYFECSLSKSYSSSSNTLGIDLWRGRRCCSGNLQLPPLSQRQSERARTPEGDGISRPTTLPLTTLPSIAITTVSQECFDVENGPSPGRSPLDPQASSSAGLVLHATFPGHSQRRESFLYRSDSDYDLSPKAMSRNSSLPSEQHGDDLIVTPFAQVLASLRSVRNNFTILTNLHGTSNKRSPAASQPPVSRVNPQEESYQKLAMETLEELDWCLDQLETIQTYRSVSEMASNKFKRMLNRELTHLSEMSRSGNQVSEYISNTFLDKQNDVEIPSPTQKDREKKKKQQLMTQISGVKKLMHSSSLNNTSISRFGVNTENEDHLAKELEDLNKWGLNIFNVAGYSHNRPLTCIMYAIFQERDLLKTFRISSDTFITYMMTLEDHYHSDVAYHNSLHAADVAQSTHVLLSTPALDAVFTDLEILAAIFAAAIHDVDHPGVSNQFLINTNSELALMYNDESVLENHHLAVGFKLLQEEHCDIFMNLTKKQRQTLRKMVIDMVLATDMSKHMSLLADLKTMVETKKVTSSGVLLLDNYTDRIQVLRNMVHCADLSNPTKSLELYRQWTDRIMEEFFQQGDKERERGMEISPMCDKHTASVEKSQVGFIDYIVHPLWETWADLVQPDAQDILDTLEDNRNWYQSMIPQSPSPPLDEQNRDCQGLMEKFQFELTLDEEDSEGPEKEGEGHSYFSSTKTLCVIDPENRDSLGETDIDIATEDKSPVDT

Cc1ccc(-n2ncc3c(NCc4cccnc4)ncnc32)c(C)c1
inactive: activity change, negative = inhibition [1] -27.9% | activity, negative = inhibition [2] -18.9% | Potency [3] > 20.6 µM

C=CCn1c(=S)[nH]c2nc3c(cc2c1=O)COC(C)(C)C3
inactive: activity change, negative = inhibition [1] 5.11% | activity, negative = inhibition [2] 3.02% | Potency [3] > 20.6 µM

CCOC(=O)CSc1nc(N)c2c3c(sc2n1)CCCC3
inactive: activity change, negative = inhibition [1] -14.4% | activity, negative = inhibition [2] -14.2% | Potency [3] > 20.6 µM

O=C(/C=C\c1ccc(O)cc1)c1ccc(O)cc1O
inactive: activity change, negative = inhibition [1] -30% [at 38 µM] | activity, negative = inhibition [2] 25.4% [at 38 µM] | Potency [3] > 46 µM | Potency [4] > 46 µM | Potency [5] | Potency [6] | outcome [7] | Potency [8] | Potency [9] | outcome [11] | Potency [13] | outcome [14] | outcome [15]
active: Potency [10] 12.6 µM | Potency [12] 15.8 µM

O=C(c1ccc2c3c(cccc13)C(=O)N(O)C2=O)N1CCCCC1
inactive: activity change, negative = inhibition [1] 0.433% | activity, negative = inhibition [2] 22.1% | Potency [3] > 20.6 µM

CCCc1[nH]nc2c1C(c1c(C)nn(-c3ccccc3)c1Cl)C(C#N)=C(N)O2 (stereo not given)
inactive: activity change, negative = inhibition [1] 14.9% | activity, negative = inhibition [2] -29.6% | Potency [3] > 20.6 µM

NC(=O)CSc1nnc2n(-c3ccccc3)c(=O)c3c4c(sc3n12)CCCCC4
inactive: activity change, negative = inhibition [1] -30% | activity, negative = inhibition [2] 9.67% | Potency [3] > 20.6 µM

CN(C)C/C(Cl)=C(\Cl)c1ccccc1
inactive: activity, negative = inhibition [2] -22.6% | Potency [3] > 20.6 µM
active: activity change, negative = inhibition [1] -119%

C=C(C)CC1N(c2cccc(OC)c2)C(=O)[C@@H]2C(C(=O)O)[C@H]3C=C[C@@]12O3 (stereo not given in full)
inactive: activity change, negative = inhibition [1] 5.5% | activity, negative = inhibition [2] 3.15% | Potency [3] > 20.6 µM

FC(F)(F)c1cc(CO[C@@H]2CCCN[C@H]2c2ccccc2)cc(C(F)(F)F)c1
active: Potency [17] 10 µM
inactive: activity change, negative = inhibition [1] 16.5% [at 38 µM] | activity, negative = inhibition [2] -14.5% [at 38 µM] | Potency [3] > 46 µM | Potency [4] > 46 µM | Potency [5] | outcome [7] | Potency [16] | Potency [8] | Potency [9] | Potency [10] | outcome [11] | outcome [14] | outcome [15]

COc1ccc(-c2nn3c(C4CCCCC4)nnc3s2)cc1OC
inactive: activity change, negative = inhibition [1] -3.44% | activity, negative = inhibition [2] 16.5% | Potency [3] > 20.6 µM

COc1cc(C2C(C#N)=C(N)Oc3cc(C)n(CCc4ccccc4)c(=O)c32)cc2c1OCO2 (stereo not given)
inactive: activity change, negative = inhibition [1] -4.95% | activity, negative = inhibition [2] -6.08% | Potency [3] > 20.6 µM

CN1CCc2cc(O)c(O)cc2[C@H](c2ccccc2)C1
active: Potency [17] 10 µM
inactive: activity change, negative = inhibition [1] -1.87% [at 38 µM] | activity, negative = inhibition [2] -12.3% [at 38 µM] | Potency [3] > 46 µM | Potency [4] > 46 µM | Potency [5] | Potency [6] | outcome [7] | Potency [10] | outcome [11] | outcome [14] | outcome [15]

[N-]=[N+]=CC(=O)c1ccnc(C(=O)C=[N+]=[N-])c1
inactive: activity change, negative = inhibition [1] -17.4% | activity, negative = inhibition [2] -1.87% | Potency [3] > 20.6 µM

Cc1nc(NCCN)c(C#N)c2c1COC(C)(C)C2
inactive: activity change, negative = inhibition [1] -1.13% | activity, negative = inhibition [2] 7.79% | Potency [3] > 20.6 µM

CCOC(=O)c1[nH]c2ccc(OC)cc2c1NC(=O)CN1CCN(c2ccccn2)CC1
inactive: activity change, negative = inhibition [1] -9.84% | activity, negative = inhibition [2] -2.44% | Potency [3] > 20.6 µM

Cc1cc(C)c(-n2c(O)c(C=NCCN3CCOCC3)c(=O)[nH]c2=O)c(C)c1
inactive: activity change, negative = inhibition [1] 7.98% | activity, negative = inhibition [2] 4.18% | Potency [3] > 20.6 µM | activation [18] -6.53%

COc1ccccc1-c1nn2c(-c3ccc(C(C)(C)C)cc3)nnc2s1
inactive: activity change, negative = inhibition [1] -12.3% | Potency [3] > 20.6 µM

C#CCSC1=C(C#N)C(c2cccs2)C(C(=O)OCC)=C(C)N1 (stereo not given)
inactive: activity change, negative = inhibition [1] -26.3% | Potency [3] > 20.6 µM

O=C(Oc1oc(-c2ccco2)nc1C=Nc1ccccc1)c1ccoc1
inactive: Potency [3] > 20.6 µM
active: activity change, negative = inhibition [1] -123%

CSc1nc(N)c(C#N)c(-c2ccccc2Cl)c1C#N
inactive: activity change, negative = inhibition [1] 19.4% | Potency [3] > 20.6 µM

Nc1ncnc2c1ncn2[C@@H]1O[C@@H](CO)[C@H](O)[C@@H]1O
inactive: activity change, negative = inhibition [1] 4.32% [at 38 µM] | Potency [3] > 46 µM | Potency [4] > 46 µM | Potency [5] | outcome [7] | Potency [19] | Potency [8] | Potency [9] | Potency [10] | outcome [11] | outcome [14] | outcome [15]
active: Potency [16] 4.47 µM
